This note sets out measurements from PubChem BioAssay (NCI).

“And” between values parts separate entries of the source, which are not always exact repeats. Equal values may be shown once. This is part of a sample that, as a whole, favours compounds with a hit. Of some 83,000 tested, about 20% had one in any assay.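 The test compound was applied at a single concentration to cells in 96-well plates for 48 hours, and percent growth was recorded.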 The source made the active and inactive calls.

The subject of the first assay is SN12C renal. Nature of the assay: NCI-60 one-dose screen, 48 h (100 = growth as untreated, 0 = no growth, -100 = all killed). Particulars: 2.5 µM. The protocol: Growth inhibition of the SN12C human tumor cell line is measured as a screen for anti-cancer activity. Cells are grown in 96 well plates and exposed to the test compound for 48 hours. Compounds are tested at a single concentration, which is 10^-5 M for most compounds. The reported endpoint is percent growth (GI% or GIPRCNT), where numbers from 0 - 100% represent growth inhibition, and numbers from -100% - 0 represent cell death. For example, a value of 40 represents 60% growth inhibition. A value of 0 means no net growth occurred over the course of the experiment. A value of -40 indicates 40% of cells at the beginning of the experiment died by the end of the experiment. A value of -100 means all cells are dead at the end of the experiment.
NCI-60 Human Tumor Cell Lines Screen was performed using the standard one-dose NCI protocol, which is described in more detail at https://dtp.cancer.gov/discovery_development/nci-60/default.htm.
Compounds with GIPRCNT values below 10 were considered active. Activity score was based on GIPRCNT using the following formula: […]
Score is 0 for GIPRCNT values of 100 or above, 50 for GIPRCNT values of 0, and 100 for GIPRCNT values of -100.
As for `COc1cc(NS(C)(=O)=O)ccc1Nc1c2ccccc2nc2ccccc12`, the growth is 17.7% (inactive).

Staying with this assay, now noted: 10 µM.
`O=C(Nc1cccc(Br)c1)Oc1cccc2cccnc12`: the growth is 99.4% (inactive).

`O=C(Nc1c(Cl)cccc1Cl)Oc1cccc2cccnc12`: the growth is 53.9% (inactive).

On to `COc1cc(NS(C)(=O)=O)ccc1Nc1c2ccccc2nc2ccccc12`, for which the growth is 10.6% (inactive) [middle of 4 runs].

The assay is the same for the next values; noted with them: 10 µM unless noted.
With `O=C(Nc1cccc(Br)c1)Oc1ccc(Cl)c2cccnc12`, the growth is 44.7% [100 µM] (inactive).

With `CC(=O)Nc1cccc2cc(O)ccc12`, the growth was 107% (inactive) and 94.4% (inactive) and 97.2% (inactive).

For `Cc1ccnc(NC(c2ccccc2)c2ccc3cccnc3c2O)c1` (stereo not given), the growth is 38.8% (inactive).

Regarding `Cc1ccnc2c1ccc1c(C)ccnc12`, the growth is 15.6% (inactive).

As for `O=C1OCc2cccc3cccc1c23`, the growth is 101% (inactive).

For `CN(C)C(=O)SC1=C(c2c(Cl)cccc2Cl)C(=O)c2ccccc21`, the growth was 82.3% (inactive).

As to `NC1=CC(=O)c2ccccc2C1=O`, the growth was 85.5% (inactive).

Take `C=C(Cl)C(=NC(C)(C)C)Nc1ccccc1C`: the growth is 83.5% (inactive).

In the case of `COc1ccc2nc3cc(Cl)ccc3c(NCCNc3c4ccc(Cl)cc4nc4ccc(OC)cc34)c2c1`, the growth was -89.6% (active).

`Cn1c2ccccc2c2nnc(N/N=C/c3ccccn3)nc21`: the growth is 12.3% (inactive).

In the case of `N#CSCc1c(Cl)cccc1Cl`, the growth is 93.3% (inactive).

As to `CC1=CC(O)C2CC1C2(C)C` (stereo not given), the growth was 102% (inactive) and 108% (inactive).

`CCCCCCCCCCCCCCCCN(CC)CC`: the growth was -83.5% (active).

Take `Oc1c(Br)c(Br)c(O)c(Br)c1Br`: the growth is 113% (inactive).

`CC(C)(C)c1ccc(O)c(C2CCCCC2)c1`: the growth is 97.5% (inactive).

On to `O=C(Nc1ccccc1)c1cc(Cl)ccc1O`, for which the growth is 61.8% (inactive).

With `O=Nc1ccccc1N=O`, the growth is 71.6% (inactive).

For the compound `Cc1c2ccccc2c(C)c2c1ccc1ccccc12`, the growth was 94.3% (inactive).

`O=C(Nc1ccc(F)cc1)ON=C1CCCCC1`: the growth was 100% [100 µM] (inactive).

For the compound `Nc1nc(N)c2nc(CNc3ccc(C(=O)NC(CCC(=O)O)C(=O)O)cc3)cnc2n1` (stereo not given), the growth is 25.6% (inactive) and 14.7% (inactive).

In the case of `CNC(=O)N/N=C/c1ccc([N+](=O)[O-])o1`, the growth is 90.7% (inactive).

In the case of `O=[N+]([O-])c1ccc2c(N=Nc3ccc4ccccc4c3O)c(O)cc(S(=O)(=O)O)c2c1`, the growth was 99.4% (inactive).

In the case of `O=C1N[C@H]2[C@H](CS[C@H]2CCCCC(=O)N(CCP(c2ccccc2)c2ccccc2)CCP(c2ccccc2)c2ccccc2)N1`, the growth is 94.4% (inactive).

As for `NC(=S)N/N=C/c1ccc(Cl)s1`, the growth is 101% (inactive).

Turning to `S=C(NCCNC(=S)[S][Sn]([c]1ccccc1)([c]1ccccc1)[c]1ccccc1)[S][Sn]([c]1ccccc1)([c]1ccccc1)[c]1ccccc1`, the growth was -79.7% (active).

As for `O=C(/C=C/c1cccc(Cl)c1)c1ccccc1`, the growth is 92.3% (inactive) and 81% (inactive).

Take `CCOc1ccc(-c2nc3ccc(-c4nc5ccc(N6CCN(C)CC6)cc5[nH]4)cc3[nH]2)cc1`: the growth was -91.4% (active).

`CN(C)CCOc1ccc2c(c1)C(=O)/C(=C\c1ncc([N+](=O)[O-])n1C)C2`: the growth is 0.0262% (active).

For `CN1c2ccccc2C(C)(C)C12C=Cc1cc(O)ccc1O2` (stereo not given), the growth is 48.7% (inactive).

Regarding `C/C=C1\SC(=S)NC1=O`, the growth was 101% (inactive).

On to `N#CC1C(=O)SC2c3ccccc3C(=O)c3ccccc3C12` (stereo not given), for which the growth was 101% (inactive).

In the case of `CCCCCC(CCCCC)C(=O)O`, the growth is 98.8% (inactive).

Regarding `CN=C(N)N/N=C(\C)c1ccc2c(c1)Cc1cc(/C(C)=N/NC(N)=NC)ccc1-2`, the growth was -49.4% (active).

Regarding `C[N+](C)=c1ccc2nc3c(cc(NCCCNc4cc5oc6cc(=[N+](C)C)ccc-6nc5c5ccccc45)c4ccccc43)oc-2c1`, the growth is -25.5% (active).

The assay is the same for the next values; noted with them: 100 µM.
As to `O=C(Nc1cccc(Br)c1)Oc1cccc2cccnc12`, the growth was -26.1% (active).

As to `O=C(Nc1c(Cl)cccc1Cl)Oc1cccc2cccnc12`, the growth was 33.1% (inactive).
